Test results published in PubChem BioAssay (Tox21).
Results filed as inconclusive are left out. A call without a number means that no potency is given here. Calls of active or inactive are those of the source. Unless noted, the call rests on the fitted dose curve; in most records, active means well fitted curve in the direction sought with a large enough effect in the repeat runs; inconclusive means weak or mixed curves; inactive means no such curve, though single readings can be large; an effect the other way counts as inactive or inconclusive.

How the values were obtained:
[1] = Human pregnane X receptor (PXR) small molecule agonists, qHTS cell viability counter screen (AID 1346977); further: nearly all actives have a fitted effect of over 50% in size; further: potency means the concentration at half of the fitted maximal effect
Method in brief: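 Tox21 qHTS format; PXR-Luc HepG2, 2,000/well, charcoal-stripped FBS 5%. Cpd exposure 24hr. Read: CellTiter-Fluor fluorescence, multiplexed with luciferase.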

[2] = Caspase-3/7 induction in HepG2 cells by small molecules, qHTS assay (AID 1346978); further: nearly all actives have a fitted effect of over 15% in size; further: potency means the concentration at half of the fitted maximal effect
Method in brief: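 Wild-type HepG2 cells (2,000/well) were settled 5 h at 37 C, 5% CO2, then exposed to compounds in DMSO for 17 h. Caspase-3/7 activity was read by luminescence 30 min after adding Caspase-Glo 3/7 reagent at room temperature.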

[3] = Caspase-3/7 induction in CHO-K1 cells by small molecules, qHTS cell viability counter screen (AID 1346979); further: nearly all actives have a fitted effect of over 35% in size; further: potency means the concentration at half of the fitted maximal effect
Method in brief: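 CellTiter-Fluor viability check, qHTS format: wild-type CHO-K1, 16hr compound treatment, 1hr reagent incubation, fluorescence read.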

[4] = Caspase-3/7 induction in CHO-K1 cells by small molecules, qHTS assay (AID 1346980); further: nearly all actives have a fitted effect of over 15% in size; further: potency means the concentration at half of the fitted maximal effect
Method in brief: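 Wild-type cells were seeded at 1,500 per well and settled 5 hr at 37 C, 5% CO2, then exposed to DMSO-dissolved compounds for 17 hr. Caspase-Glo 3/7 reagent was added, and luminescence was read after 30min at room temperature.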

[5] = Caspase-3/7 induction in HepG2 cells by small molecules, qHTS cell viability counter screen (AID 1346981); further: nearly all actives have a fitted effect of over 30% in size; further: potency means the concentration at half of the fitted maximal effect
Method in brief: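 Counter screen for cytotoxicity: HepG2 exposed 16 hr to compounds, then CellTiter-Fluor viability signal (fluorescence, 1 hr reagent incubation).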

[6] = target: Nuclear receptor subfamily 1 group I member 2 (Homo sapiens) (UniProt O75469); test: Human pregnane X receptor (PXR) small molecule agonists, qHTS assay (AID 1346982); further: nearly all actives have a fitted effect of over 35% in size; further: potency means the concentration at half of the fitted maximal effect
Method in brief: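 Luminescence (ONE-Glo, 30 min RT) after 24 hr compound exposure of PXR-Luc HepG2 cells; cells rested 5 hr post-plating in 5% charcoal-stripped FBS medium.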

[7] = target: Acetylcholinesterase (Homo sapiens) (UniProt P22303); test: Acetylcholinesterase (AChE) small molecule antagonists: colormetric cell-based qHTS assay (AID 1347395; calls by dose curve; further: nearly all actives have a fitted effect of over 30% in size)
Method in brief: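 AChE inhibition read colorimetrically via DTNB–thiocholine in SH-SY5Y cells. Compound 30 min, substrate 90 min, both 37 C.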

[8] = target: Nuclear receptor subfamily 1 group I member 2 (Homo sapiens) (UniProt O75469); test: Human pregnane X receptor (PXR) activation by small molecules, qHTS assay (AID 1346985); further: nearly all actives have a fitted effect of over 40% in size
Method in brief: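 DPX-2 cells (HepG2 co-transfected with a PXR response element and a CYP3A4-promoter luciferase construct) were seeded at 2,000 per well, rested 5 hr at 37C, then exposed to DMSO-dissolved compounds for 24 hr. Activation was read as luciferase luminescence.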

Nuclear receptor subfamily 1 group I member 2 (Homo sapiens), sequence (O75469 whole entry, looked up): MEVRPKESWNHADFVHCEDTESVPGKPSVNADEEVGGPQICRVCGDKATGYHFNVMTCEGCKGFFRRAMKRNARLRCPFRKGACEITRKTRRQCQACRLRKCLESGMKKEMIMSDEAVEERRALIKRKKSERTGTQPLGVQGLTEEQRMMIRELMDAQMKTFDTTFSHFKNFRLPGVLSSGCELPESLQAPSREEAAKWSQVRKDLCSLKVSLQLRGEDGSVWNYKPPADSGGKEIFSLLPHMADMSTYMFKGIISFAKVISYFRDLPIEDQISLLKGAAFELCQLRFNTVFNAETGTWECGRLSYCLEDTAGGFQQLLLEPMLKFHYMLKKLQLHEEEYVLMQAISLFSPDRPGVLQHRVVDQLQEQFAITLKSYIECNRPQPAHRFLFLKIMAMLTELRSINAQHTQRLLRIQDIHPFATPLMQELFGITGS
Acetylcholinesterase (Homo sapiens), sequence (P22303 whole entry, looked up): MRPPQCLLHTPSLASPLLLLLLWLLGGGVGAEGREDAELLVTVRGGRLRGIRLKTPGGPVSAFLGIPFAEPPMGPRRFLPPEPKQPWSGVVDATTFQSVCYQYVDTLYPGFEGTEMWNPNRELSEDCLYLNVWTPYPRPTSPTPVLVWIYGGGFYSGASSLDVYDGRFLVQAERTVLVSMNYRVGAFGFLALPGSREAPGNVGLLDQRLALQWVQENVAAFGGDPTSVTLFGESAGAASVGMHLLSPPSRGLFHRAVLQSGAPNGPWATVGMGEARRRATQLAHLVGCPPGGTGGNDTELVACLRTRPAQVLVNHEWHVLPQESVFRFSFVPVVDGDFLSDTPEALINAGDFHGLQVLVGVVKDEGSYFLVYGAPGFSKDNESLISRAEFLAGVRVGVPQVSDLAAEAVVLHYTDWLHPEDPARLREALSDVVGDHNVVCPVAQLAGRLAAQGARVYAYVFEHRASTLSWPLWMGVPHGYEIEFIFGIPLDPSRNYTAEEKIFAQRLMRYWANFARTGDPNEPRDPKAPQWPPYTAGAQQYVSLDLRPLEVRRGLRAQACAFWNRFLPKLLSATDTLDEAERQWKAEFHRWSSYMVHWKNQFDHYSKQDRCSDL

## COc1nc(C)nc(NC(=O)NS(=O)(=O)c2ccccc2Cl)n1
[1]
  Potency: inactive
[2]
  Potency: inactive
[3]
  Potency: inactive
[4]
  Potency: inactive
[5]
  Potency: inactive
[6]
  Potency: inactive
[7]
  Potency: inactive

## O=C(Cl)c1ccccc1F
[1]
  Potency: inactive
[2]
  Potency: inactive
[3]
  Potency: inactive
[4]
  Potency: inactive
[5]
  Potency: inactive
[6]
  Potency: inactive
[7]
  Potency: inactive

## O=[N+]([O-])c1ccc(CCl)cc1
[1]
  Potency: inactive
[2]
  Potency: inactive
[3]
  Potency: inactive
[4]
  Potency: inactive
[5]
  Potency: inactive
[6]
  Potency: inactive
[7]
  Potency: inactive

## Brc1cccc(-c2ccccc2)c1
[1]
  Potency: inactive
[2]
  Potency: inactive
[3]
  Potency: inactive
[4]
  Potency: inactive
[5]
  Potency: inactive
[6]
  Potency: 24500 nM (active)
[7]
  Potency: inactive

## [F][Sn]([c]1ccccc1)([c]1ccccc1)[c]1ccccc1
[1]
  Potency: 86.3 nM (active)
[2]
  Potency: 193 nM (active)
[3]
  Potency: 43.3 nM (active)
[4]
  Potency: 61.1 nM (active)
[5]
  Potency: 1220 nM (active)
[6]
  Potency: 77 nM (active)
[7]
  Potency: inactive

## COC(=O)c1ccccc1S(=O)(=O)NC(=O)Nc1nc(C)nc(OC)n1
[1]
  Potency: inactive
[2]
  Potency: inactive
[3]
  Potency: inactive
[4]
  Potency: inactive
[5]
  Potency: inactive
[6]
  Potency: inactive
[7]
  Potency: inactive

## ClSC(Cl)(Cl)Cl
[1]
  Potency: inactive
[2]
  Potency: inactive
[3]
  Potency: inactive
[4]
  Potency: inactive
[5]
  Potency: inactive
[6]
  Potency: inactive
[7]
  Potency: inactive

## CC(Cc1ccc(OCC(=O)O)cc1)NCC(O)c1csc(C(F)(F)F)n1 (centres undefined)
[1]
  Potency: inactive
[2]
  Potency: inactive
[3]
  Potency: inactive
[4]
  Potency: inactive
[5]
  Potency: inactive
[6]
  Potency: inactive
[7]
  Potency: inactive

## CC(=O)[O][Sn]([c]1ccccc1)([c]1ccccc1)[c]1ccccc1
[1]
  Potency: 306 nM (active)
[2]
  Potency: 306 nM (active)
[3]
  Potency: 154 nM (active)
[4]
  Potency: 122 nM (active)
[5]
  Potency: 2730 nM (active)
[6]
  Potency: 243 nM (active)
[7]
  Potency: inactive

## c1cc[n+]2c(c1)-c1cccc[n+]1CC2
[1]
  Potency: 13300 nM (active)
[2]
  Potency: inactive
[3]
  Potency: inactive
[4]
  Potency: inactive
[5]
  Potency: inactive
[6]
  Potency: inactive
[7]
  Potency: inactive

## ClC(Cl)C(Cl)(Cl)Cl
[1]
  Potency: inactive
[2]
  Potency: inactive
[3]
  Potency: inactive
[4]
  Potency: inactive
[5]
  Potency: inactive
[6]
  Potency: inactive
[7]
  Potency: inactive

## CC1(C)[C@H](/C=C2\CCSC2=O)[C@@H]1C(=O)OCc1coc(Cc2ccccc2)c1
[1]
  Potency: inactive
[2]
  Potency: inactive
[3]
  Potency: 61100 nM (active)
[4]
  Potency: inactive
[5]
  Potency: inactive
[6]
  Potency: 21700 nM (active)
[7]
  Potency: inactive

## C=CCBr
[1]
  Potency: inactive
[2]
  Potency: inactive
[3]
  Potency: inactive
[4]
  Potency: inactive
[5]
  Potency: inactive
[6]
  Potency: inactive
[7]
  Potency: inactive

## C=CC(=O)[O][Sn]([CH2]CCC)([CH2]CCC)[CH2]CCC
[1]
  Potency: 686 nM (active)
[2]
  Potency: 2430 nM (active)
[3]
  Potency: 686 nM (active)
[4]
  Potency: 1220 nM (active)
[5]
  Potency: 3860 nM (active)
[6]
  Potency: 172 nM (active)
[7]
  Potency: inactive

## ClC1(Cl)C2(Cl)C3(Cl)C4(Cl)C(Cl)(Cl)C5(Cl)C3(Cl)C1(Cl)C5(Cl)C24Cl (centres undefined)
[1]
  Potency: inactive
[2]
  Potency: inactive
[3]
  Potency: inactive
[4]
  Potency: inactive
[5]
  Potency: inactive
[6]
  Potency: inactive
[7]
  Potency: inactive

## CC[N+]1(CC)CCC(OC(=O)C(O)(c2ccccc2)c2ccccc2)C1 (centres undefined)
[1]
  Potency: inactive
[2]
  Potency: inactive
[3]
  Potency: inactive
[4]
  Potency: inactive
[5]
  Potency: inactive
[6]
  Potency: inactive
[7]
  Potency: inactive

## O=C(CCCCl)c1ccc(F)cc1
[1]
  Potency: inactive
[2]
  Potency: inactive
[3]
  Potency: inactive
[4]
  Potency: inactive
[5]
  Potency: inactive
[6]
  Potency: inactive
[7]
  Potency: inactive

## O=C(O)CCCCCCNC1c2ccccc2CCc2ccccc21
[1]
  Potency: inactive
[2]
  Potency: inactive
[3]
  Potency: inactive
[4]
  Potency: inactive
[5]
  Potency: inactive
[6]
  Potency: inactive
[7]
  Potency: inactive

## O=[N+]([O-])c1ccc(Cl)c(Cl)c1Cl
[1]
  Potency: inactive
[2]
  Potency: inactive
[3]
  Potency: inactive
[4]
  Potency: inactive
[5]
  Potency: inactive
[6]
  Potency: inactive
[7]
  Potency: inactive

## CC(C)C(Nc1ccc(C(F)(F)F)cc1Cl)C(=O)OC(C#N)c1cccc(Oc2ccccc2)c1 (centres undefined)
[1]
  Potency: inactive
[2]
  Potency: inactive
[3]
  Potency: inactive
[4]
  Potency: inactive
[5]
  Potency: inactive
[6]
  Potency: 13800 nM (active)
[7]
  Potency: inactive

## O=S(=O)(NS(=O)(=O)C(F)(F)F)C(F)(F)F
[1]
  Potency: 60900 nM (active)
[2]
  Potency: inactive
[3]
  Potency: 48400 nM (active)
[4]
  Potency: inactive
[5]
  Potency: inactive
[6]
  Potency: 60900 nM (active)
[7]
  Potency: inactive

## CCCCCON=O
[1]
  Potency: inactive
[2]
  Potency: inactive
[3]
  Potency: inactive
[4]
  Potency: inactive
[5]
  Potency: inactive
[6]
  Potency: inactive
[7]
  Potency: inactive

## COC(=O)N(OC)c1ccccc1COc1ccn(-c2ccc(Cl)cc2)n1
[1]
  Potency: 5450 nM (active)
[2]
  Potency: inactive
[3]
  Potency: 43.3 nM (active)
[4]
  Potency: inactive
[5]
  Potency: 54500 nM (active)
[6]
  Potency: 68600 nM (active)
[7]
  Potency: inactive

## C#CC1(O)CCCCC1
[1]
  Potency: inactive
[2]
  Potency: inactive
[3]
  Potency: inactive
[4]
  Potency: inactive
[5]
  Potency: inactive
[6]
  Potency: inactive
[7]
  Potency: inactive

## OCC(Br)CBr (centres undefined)
[1]
  Potency: inactive
[2]
  Potency: inactive
[3]
  Potency: inactive
[4]
  Potency: inactive
[5]
  Potency: inactive
[6]
  Potency: inactive
[7]
  Potency: inactive

## CCCCN(CCCC)C(=S)S
[1]
  Potency: inactive
[2]
  Potency: inactive
[3]
  Potency: inactive
[4]
  Potency: inactive
[5]
  Potency: inactive
[6]
  Potency: 24300 nM (active)
[7]
  Potency: inactive

## [O]=[Cr][O][Cr]=[O]
[1]
  Potency: inactive
[2]
  Potency: inactive
[3]
  Potency: inactive
[4]
  Potency: inactive
[5]
  Potency: inactive
[6]
  Potency: inactive
[7]
  Potency: inactive

## Clc1cc(Cl)c(-c2cc(Cl)c(Cl)cc2Cl)cc1Cl
[1]
  Potency: inactive
[2]
  Potency: inactive
[3]
  Potency: inactive
[4]
  Potency: inactive
[5]
  Potency: inactive
[6]
  Potency: inactive
[7]
  Potency: inactive

## Cc1ccc([N+](=O)[O-])[c]2c1[O][Hg]2
[1]
  Potency: 6680 nM (active)
[2]
  Potency: inactive
[3]
  Potency: 1680 nM (active)
[4]
  Potency: inactive
[5]
  Potency: 21100 nM (active)
[6]
  Potency: 668 nM (active)
[7]
  Potency: inactive

## O=C(Nc1ccc(F)cc1F)c1cccnc1Oc1cccc(C(F)(F)F)c1
[1]
  Potency: inactive
[2]
  Potency: inactive
[3]
  Potency: inactive
[4]
  Potency: inactive
[5]
  Potency: inactive
[6]
  Potency: 4240 nM (active)
[7]
  Potency: inactive

## CCCCON=O
[1]
  Potency: inactive
[2]
  Potency: inactive
[3]
  Potency: inactive
[4]
  Potency: inactive
[5]
  Potency: inactive
[6]
  Potency: inactive
[7]
  Potency: inactive

## COc1ccc(Cc2nccc3cc(OC)c(OC)cc23)cc1OC
[8]
  Potency: inactive

## C[N+]1(C)[C@@H]2CC[C@H]1CC(OC(=O)C(CO)c1ccccc1)C2 (some centres undefined)
[8]
  Potency: inactive
